A selection: hits, their analogues and other compounds. The true share with any hit is near 11%.
PNC assembly inh: blocks assembly of the perinucleolar compartment. AID 2417. 140,000 tested, 3.1% active. PC3M PTB-GFP, PNC prevalence imaging, 16 h; hits give low values. activity change (PNC), negative = inhibition, % at 10 µM;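 active = readout at or below -70, meaning at least 70% loss of cells showing the perinucleolar compartment, a nuclear body marking cancer cells; inconclusive = readout between -30 and a set limit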
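Read-out is percentage of cells bearing a perinucleolar compartment, from automated 20x imaging of fixed, Hoechst-stained PC3M PTB-GFP cells. Cells were seeded 4 h, then exposed 16 h to compound (23 nl of library stock) in duplicate plates.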
HPGD block: HPGD (human) dehydrogenase inhibition | purified HPGD, NADH fluorescence kinetic, PGE2 substrate | Potency, µM, most hits filed as inhibitors | 150,000 tested, 4.3% active | P15428
Target sequence (P15428 whole entry, looked up): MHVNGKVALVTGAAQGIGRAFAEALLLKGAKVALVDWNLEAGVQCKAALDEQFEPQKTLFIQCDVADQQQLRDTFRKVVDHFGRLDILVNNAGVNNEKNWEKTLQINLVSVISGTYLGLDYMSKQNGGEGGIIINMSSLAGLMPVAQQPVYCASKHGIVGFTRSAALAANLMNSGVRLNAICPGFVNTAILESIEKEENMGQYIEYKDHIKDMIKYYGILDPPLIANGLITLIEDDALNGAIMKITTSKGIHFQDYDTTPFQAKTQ
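NADH formation kinetics: reaction with 30 uM PGE2 and 1 mM NAD+ (final), 20 nM enzyme, Tris-HCl pH 8 with Tween 20, after 15 min compound preincubation at room temperature. Fluorescence change, last versus first of five reads.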
IMPase Li cell: IMPase inhibition in cells with lithium potentiation; 210,000 tested, 0.35% active; CHO-M1 cells, IP1 TR-FRET (IP-One), carbachol + lithium; Potency, µM (titrated, usually from 59.4 µM), usual class: inhibitors; active = well fitted curve in the direction sought with a large enough effect; inconclusive = small, poorly fitted or top-dose-only effect, or another doubt; inactive = no such curve, though single readings can be large; an effect the other way counts as inactive or inconclusive;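 also: IP1 builds up when IMPase is blocked and the TR-FRET signal falls; nearly all actives have a fitted effect of over 50% in size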
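Lithium-sensitised IP1 accumulation assay; M1-expressing CHO cells treated 30 min at 37C with compound. Competitive antibody detection by time-resolved FRET followed a 10 min room-temperature lysis step.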
ALOX12 inhib: 12-hLO (ALOX12) enzyme inhibition | purified 12-hLO, xylenol orange hydroperoxide absorbance | Potency, µM (top dose mostly 57.1 µM), hits mostly inhibitors | 150,000 tested, 0.12% active | AID 1452; active = well fitted curve in the direction sought with a large enough effect; inconclusive = small, poorly fitted or top-dose-only effect, or another doubt; inactive = no such curve, though single readings can be large; an effect the other way counts as inactive or inconclusive; also: nearly all actives have a fitted effect of over 55% in size
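Hydroperoxide formation by human 12-lipoxygenase from 40 uM arachidonic acid was followed colorimetrically via ferric-xylenol orange complex, using the 573/405 nm absorbance ratio. Enzyme concentration was 150 nM, with 30 min reaction at room temperature.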
ALDH1A1 inh: inhibitors of human aldehyde dehydrogenase 1A1; Purified ALDH1A1, NADH fluorescence, propionaldehyde substrate; P00352; Potency, µM (series often up to 75.3 µM), actives largely listed as inhibitors; AID 1030; 220,000 tested, 7.3% active
Target sequence (P00352 whole entry, looked up): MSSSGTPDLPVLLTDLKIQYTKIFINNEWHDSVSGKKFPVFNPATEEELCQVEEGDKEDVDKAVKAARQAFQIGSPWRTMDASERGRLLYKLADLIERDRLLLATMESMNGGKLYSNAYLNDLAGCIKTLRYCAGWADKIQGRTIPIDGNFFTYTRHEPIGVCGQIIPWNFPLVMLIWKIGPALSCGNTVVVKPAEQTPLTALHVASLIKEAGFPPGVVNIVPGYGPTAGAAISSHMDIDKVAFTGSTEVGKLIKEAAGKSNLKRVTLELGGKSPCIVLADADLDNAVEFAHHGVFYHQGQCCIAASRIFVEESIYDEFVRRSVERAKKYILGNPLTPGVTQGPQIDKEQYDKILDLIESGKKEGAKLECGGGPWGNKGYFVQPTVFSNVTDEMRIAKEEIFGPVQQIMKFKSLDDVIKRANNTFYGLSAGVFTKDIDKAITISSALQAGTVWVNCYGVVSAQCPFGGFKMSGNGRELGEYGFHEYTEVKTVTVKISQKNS
IMPase cell inh: membrane-permeable compound that blocks inositol monophosphatase | P97697 | CHO-M1 cells, IP1 accumulation, HTRF TR-FRET ratio | inhibition (IP1 accumulation), % at 46.1 µM | 120,000 tested, under 10 active | AID 901; active = well fitted curve in the direction sought with a large enough effect in the signal ratio, not every such curve was filed as active; inconclusive = small, poorly fitted or top-dose-only effect, or a change in a side signal; inactive = no such curve, though single readings can be large or run the other way; the % refers to the signal ratio;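 also: cells stimulated with carbachol in lithium chloride buffer; higher means more IMPase inhibition seen as more IP1 and lower FRET ratio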
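Measured: the HTRF emission ratio (665/620 nm) plus the 620 nm donor channel, each fitted to the Hill equation to give AC50. Cells were CHO-M1 given compounds up to 46 uM and a 30 min carbachol stimulation at 37C.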
Hits are given with their value; n = inactive; u = inconclusive; x = no result shown; [ ] = remark or other dose. Unless noted, calls follow the shape of the dose curve; as a rule, active = well fitted inhibition curve with a large enough effect (not every such curve was filed as active); inconclusive = small, poorly fitted or top-dose-only effect, or another doubt; inactive = no such curve, though single readings can be large or run the other way.

SMILES | PNC assembly inh | HPGD block | IMPase Li cell | ALOX12 inhib | ALDH1A1 inh | IMPase cell inh
Cc1noc(C)c1C(=O)N1CCC[C@@]2(CCN(c3ccccc3)C2)C1 | x | n | n | n | n | x
COc1ccc(C(=O)Nc2nc3c(s2)Cc2cc(OC)ccc2-3)cc1 | n | n | n | n | 22µM | n
COc1ccc(NC(=O)CS(=O)CC(=O)NC2CCCc3ccccc32)cc1 (configuration not stated) | u | n | n | n | n | n
CCCCc1ccc(NC=C2C(=O)OC3(CCCCC3)OC2=O)cc1 | n | n | n | n | u | n
CCOC(=O)C1C(=O)C=C(c2ccc(Br)cc2)CC1c1ccco1 (configuration not stated) | n | n | n | n | 15.8µM | n
O=C(CCCNS(=O)(=O)c1ccccc1)NCc1ccco1 | n | n | n | n | n | n
C=C(C)Cn1cnc2c(oc3nc4c(cc32)CCCC4)c1=O | x | x | x | x | 1µM | x
O=C(O)CSc1nnnn1C1CCCCC1 | x | x | n | x | n | x
COc1ccc(CCN2C(=O)CC(Cc3ccc(C)cc3)C2=O)cc1OC (configuration not stated) | x | x | n | x | n | x
CC(C=O)Cc1ccc(C(C)(C)C)cc1 (configuration not stated) | x | n | n | n | n | x
CCCc1cc2c(=O)c(-c3ccc4c(c3)OCCO4)coc2cc1OS(C)(=O)=O | u | n | n | n | u | x
CNC(CC(=O)c1ccc([N+](=O)[O-])cc1)C(Cl)(Cl)Cl (configuration not stated) | n | 10µM | n | n | 0.562µM | n
O=C(c1cc2c(s1)CCCC2)n1cccn1 | n | 16µM | n | n | u | n
COc1ccc(/C=C(\C#N)C(=O)NCc2cccs2)cc1OC | n | n | n | n | n | x
CC(C)c1ccc(CN2CCN(C(=O)CCl)CC2)cc1 | x | x | n | x | 0.56µM | x
CSc1ccc(C(=O)C2CCCN(C(=O)CCCn3cncn3)C2)cc1 (configuration not stated) | x | x | n | x | 16µM | x
COc1ccc(OCc2nc3c4c(-c5ccc(OC)cc5)c(-c5ccc(OC)cc5)oc4ncn3n2)cc1 | x | x | x | x | x | n
Cc1nc2c(c(C)c1C#N)C(=O)c1ccccc1-2 | -96.3 | n | n | n | n | x
C=CCn1c(SCC(=O)Nc2sccc2C(N)=O)nc2sc(CC)cc2c1=O | n | n | n | n | u | n
CC12CC[C@@H]3c4ccc(OP(=O)(O)O)cc4CCC3C1CCC2=O (some centres not stated) | x | n | n | n[11.4 µM] | n[13.5 µM] | x
CC1Cc2ccccc2N1C(=O)CO/N=C/c1ccccc1OC(F)F (configuration not stated) | n | n | n | n | u | n
Cc1cc(/C=C(\C#N)C(=O)Nc2ccc(F)cc2)c(C)n1-c1ccc(N2CCOCC2)c([N+](=O)[O-])c1 | n | n | n | n | 16µM | n
O=C(c1ccccc1)C1CN(Cc2ccccc2)CCC1(O)c1ccccc1 (configuration not stated) | x | x | n | x | 0.224µM | x
COc1ccc(O)c(C(=O)c2cnn(C(=O)c3cc(C)oc3C)c2)c1 | n | n | n | n | 3.55µM | n
O=C(CSc1c[nH]c2ccccc12)NCC1CCCO1 (configuration not stated) | u | 4µM | n | n | n | n
SMILES | PNC assembly inh | HPGD block | IMPase Li cell | ALOX12 inhib | ALDH1A1 inh | IMPase cell inh
O=C(NO)c1ccccc1 | x | n | n | n | n | x
CC1(C)Cc2ccccc2-c2c1c(=O)n(Cc1ccccc1)c1nnnn21 | -100 | n | n | n | u | n
COc1ccc(S(=O)(=O)Nc2cc3c4c(oc3c3ccccc23)CC(C)(C)CC4=O)cc1 | n | n | n | n | 3.2µM | n
C[C@H](O)[C@H](O)[C@@H]1CNc2nc(N)[nH]c(=O)c2N1 | x | x | x | n | x | n
COc1cccc(CN2CCN(C(=O)c3cccs3)CC2)c1OC | n | n | n | n | 18µM | n
Cc1ccc(-n2[nH]c(C)c(C=Nc3ccc(S(=O)(=O)Nc4nc(C)cc(C)n4)cc3)c2=O)c(C)c1 | u | 22.4µM | n | n | n | n
COc1ccc(CCN2C(=O)CC(NC34CC5CC(CC(C5)C3)C4)C2=O)cc1OC (configuration not stated) | x | x | n | x | 10µM | x
O=C(Nc1ccc(N2CCOCC2)c(S(=O)(=O)Nc2ccc(Cl)cc2)c1)c1cnccn1 | x | x | x | x | 2µM | x
CC1(C)CCC2=C(O1)c1ccccc1C(=O)C2=O | x | n | n | n | u | n
COc1ccc(OC)c(S(=O)(=O)N2CCC(C(=O)NCCc3ccccc3)CC2)c1 | n | n | n | n | 5µM | n
CC(C)c1ccc(NC(=O)C(c2ccccc2)N(C)C(=O)c2cnccn2)cc1 (configuration not stated) | x | x | n | x | 10µM | x
O=C(CN1CCc2ccccc2C1)c1cccs1 | u | n | n | n | 7.9µM | n
COc1ccc(N=Cc2ccc[nH]2)cc1 | n | n | n | n | u | n
O=C(CC1(O)C(=O)N(CCc2ccccc2)c2ccc(Br)cc21)c1ccc(F)cc1 (configuration not stated) | x | x | x | x | x | n
CCOc1ccc(/C(O)=C/C(=O)C(=O)Nc2ccc(S(=O)(=O)NC(C)=O)cc2)cc1 | n | n | n | n | n | n
COc1cc(NC(=O)COC(=O)CNC(=O)c2ccc(C)cc2)c(C)cc1[N+](=O)[O-] | n | n | n | n | n | n
CCOc1cccc(C2C(C(=O)c3ccc(C)o3)=C(O)C(=O)N2c2nccs2)c1 (configuration not stated) | n | x | x | u | n | u
COCCn1c(C23CC4CC(CC(C4)C2)C3)n[nH]c1=S | n | 25µM | n | n | n | n
COCCNc1nc2c(c(=O)n(C)c(=O)n2C)n1Cc1c(F)cccc1Cl | x | x | x | x | x | n
CCOc1ccc(S(=O)(=O)N2CCCCC2)c2ccccc12 | n | n | n | n | 31.6µM | n
CC(C)(C)NC(=O)C(c1ccc(I)cc1)N(CCN1CCOCC1)C(=O)CCCNC(=O)c1ccccc1 (configuration not stated) | x | n | n | n | n | x
Cc1cccc(C)c1Nc1oc(-c2ccccc2)nc1-c1cccc2ccccc12 | x | n | n | n | n | x
CCOC(=O)C1CCN(C(=S)Nc2cc(OC)c(OC)cc2C(=O)OC)CC1 | n | n | n | n | n | n
O=C(/C=C/c1cccc([N+](=O)[O-])c1)N1CCN(S(=O)(=O)c2cccs2)CC1 | x | x | n | x | u | x
CCOc1nc(SCCOc2ccc(C)cc2)nc(N(C)C)n1 | n | n | n | n | n | n
CCOc1cc(NC(=S)Nc2cccc(OC)c2)c(OCC)cc1NC(=O)C1CC1 | -106 | n | n | u | n | n
O=C(Cn1nc(C(F)F)cc1C(F)F)NNC(=S)Nc1ccc([N+](=O)[O-])cc1 | x | x | n | x | 18µM | x
CN(CCc1ccc(Cl)c(Cl)c1)CCN1CCCC1 | x | n | u | n | n | n
